High-throughput results deposited in PubChem BioAssay by The Scripps Research Institute Molecular Screening Center.
MITF inh – MITF inhibitors, primary screen, biochemical, AlphaScreen, human; Microphthalmia-associated transcription factor (Homo sapiens), O75030; AlphaScreen MITF homodimerization, bead proximity signal; inhibition, % at 2.6 µM; hit rate 0.91% among 650,000; in the data active = inhibition above about 50%
FBW7 activator – FBW7 E3 ligase activators, primary screen, biochemical, AlphaScreen, human; AlphaScreen FBW7–phospho-cyclin E peptide binding, activator screen; normalized activity (activation), % at 26.1 µM; hit rate 0.13% among 650,000; F-box/WD repeat-containing protein 7 (Homo sapiens), Q969H0; in the data active = normalized activity above about 1.9%;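 note: purified mutant Fbw7 with reduced substrate affinity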
Target sequence (Q969H0 whole entry, looked up): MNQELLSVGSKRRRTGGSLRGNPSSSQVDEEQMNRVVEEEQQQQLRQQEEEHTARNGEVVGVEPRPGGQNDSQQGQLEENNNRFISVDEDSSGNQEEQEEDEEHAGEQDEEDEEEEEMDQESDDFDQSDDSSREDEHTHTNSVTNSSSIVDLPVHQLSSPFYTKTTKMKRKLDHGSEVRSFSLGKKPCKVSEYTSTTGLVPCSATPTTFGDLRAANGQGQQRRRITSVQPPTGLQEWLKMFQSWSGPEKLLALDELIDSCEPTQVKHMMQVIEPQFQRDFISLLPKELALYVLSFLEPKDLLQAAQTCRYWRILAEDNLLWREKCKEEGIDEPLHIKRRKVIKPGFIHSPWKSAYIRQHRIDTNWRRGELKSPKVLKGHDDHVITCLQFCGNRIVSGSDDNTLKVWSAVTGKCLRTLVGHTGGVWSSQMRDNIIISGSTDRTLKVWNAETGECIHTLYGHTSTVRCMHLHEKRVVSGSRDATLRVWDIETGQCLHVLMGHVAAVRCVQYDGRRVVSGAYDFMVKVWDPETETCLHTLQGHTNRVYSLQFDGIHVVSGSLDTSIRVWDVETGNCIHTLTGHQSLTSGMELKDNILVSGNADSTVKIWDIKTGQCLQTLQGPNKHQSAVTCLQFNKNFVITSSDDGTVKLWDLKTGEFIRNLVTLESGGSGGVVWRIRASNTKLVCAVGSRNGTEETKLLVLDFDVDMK
GPR151 ag – activators of human GPR151, primary screen, cell-based, PathHunter beta-arrestin, luminescence; G-protein coupled receptor 151 (Homo sapiens), Q8TDV0; PathHunter beta-arrestin GPR151 cells; activation, % at 11.2 µM; hit rate 1% among 650,000; AID 1508602, 2020; in the data active = activation above about 4.9%
TEAD-YAP block – TEAD-YAP interaction inhibition, primary screen, TEAD-YAP interaction inhibitor project, luminescence, HEK-TIYL cells; TEAD-Gal4/YAP UAS-luciferase luminescence; inhibition, % at 9.12 µM; hit rate 1.4% among 640,000; in the data active = inhibition above about 32%
Each line names hits and unclear results; the compound was inactive in the other large screens. An excerpt weighted towards active compounds, which were near 3.5% of everything screened.

CC(C)n1cnc2c(NCc3nc4ccccc4[nH]3)nc(-c3ccc(C(N)=O)cc3)nc21	TEAD-YAP block 77
Cc1cc(/C=c2/sc3nc4ccccc4n3c2=O)c(C)n1-c1ccc(Cl)c(Cl)c1	none
Cc1cnc(Nc2cccc(N(C)C)c2)nc1Nc1ccccc1	TEAD-YAP block 46
COc1ccc(N=C2NC(=O)/C(=C/c3c(OC)ccc4ccccc34)S2)cc1	TEAD-YAP block 36
CCOC(=O)CN=C(C)c1c(C)[nH]n(-c2nc3ccccc3s2)c1=O	TEAD-YAP block 49
N#Cc1cc2cc3c(cc2nc1SCC(=O)NCc1cccs1)OCCO3	TEAD-YAP block 46
O=S(=O)(c1ccccc1)N(CCOc1ccc(F)cc1)c1nccs1	none
COc1ccc(/C=C2\SC(=S)NC2=O)cc1O	none
COc1ccc(O)c(/C=N\NC(=O)c2n[nH]c([N+](=O)[O-])n2)c1	MITF inh 53
FC(F)(F)c1cc(-c2cnn3c(NC4CCCNC4)ccnc23)cc(C(F)(F)F)c1 (stereo not drawn)	none
N#Cc1cc([N+](=O)[O-])ccc1Sc1nnnn1-c1ccccc1	TEAD-YAP block 46
Cc1cccc(OCCCC(=O)Nc2nc3ccccc3[nH]2)c1	TEAD-YAP block 71
CC(C)(C)c1ccc(S(=O)(=O)N/N=C/c2ccccc2[N+](=O)[O-])cc1	none
Cc1cc(Cl)ccc1OCCCC(=O)NNC(=S)NCc1ccco1	none
N#Cc1c(Cl)nc(Nc2cccc(F)c2)c(Cl)c1Cl	none
CCOC(=O)c1cnn(-c2nc(C)nc3sc(-c4ccccc4)cc23)c1/N=C/N(C)C	TEAD-YAP block 34
CCC(CO)Nc1cc(N2CCCC2)ccc1[N+](=O)[O-] (stereo not drawn)	none
CC(CN=CC1=C(O)CC(C)(C)CC1=O)c1ccccc1 (stereo not drawn)	none
CCOC(=O)C1CCCN(Cc2cc(Cl)c3cccnc3c2O)C1 (stereo not drawn)	none
CCOc1ccc(C(=O)NCCCOC(C)C)cc1OCC	none
COC(=O)C1=CN(CC2CCCO2)C=C(C(=O)OC)C1c1cccc(Oc2ccccc2)c1 (stereo not drawn)	FBW7 activator 2.4
CCCn1cnc2cc(NCc3cc(OC)c(OC)c(OC)c3)ccc21	none
COc1ccc(-c2nc(-c3ccccc3)no2)cc1	TEAD-YAP block 52.6
O=C(NCc1ccccc1)c1cncc(Nc2cccnc2)c1	none
Cc1ccc(C(=O)Nc2cccc(O)c2)cc1	TEAD-YAP block 82
Cc1cccn2c(=O)c(C=Nc3ccc([N+](=O)[O-])cc3Cl)c(NCc3ccco3)nc12	none
COc1ccc(/C=C2\SC(=Nc3ccc(O)cc3)NC2=O)cc1	none
COc1ccc(C)cc1NC(=O)NCc1cc(C)n(C)n1	TEAD-YAP block 35
Cc1sc2ncnc(NCCc3ccc(S(N)(=O)=O)cc3)c2c1C	TEAD-YAP block 37
O=S1(=O)CCC(NC(=S)Nc2ccc(OC(F)F)cc2)C1 (stereo not drawn)	TEAD-YAP block 41
C=CCOC(=O)C1=C(C)NC(=O)NC1c1ccc(OCC)c(OC)c1 (stereo not drawn)	none
CC[n+]1c(C)n(CCCS(=O)(=O)O)c2cc(C#N)ccc21	none
CCSC1=NSC2=NC(=O)/C(=C\c3ccc(Br)o3)C(=N)N12	MITF inh 83
CN(C)CCN1C(=O)C(=O)/C(=C(\O)c2ccc(Cl)cc2)C1c1ccc(F)cc1 (stereo not drawn)	none
CCCCN(c1ccccc1)c1ncnc2c1cnn2C	none
Nc1cccc(-c2cccc(C(=O)NCCCN3CCCC3=O)c2)c1	TEAD-YAP block 41.4
CC1Cc2ccccc2N1CC(=O)Nc1sc2c(c1C(N)=O)CCC2 (stereo not drawn)	none
Cc1ccc2nc(-c3ccc(NC(=O)/C=C\C(=O)O)cc3)sc2c1	TEAD-YAP block 35
O=C(/C=C/c1cccnc1)Nc1ccc2nc3n(c(=O)c2c1)CCCCC3	none
COc1ccc2ccc(OC)c(/C=C3/C(=O)Nc4ccccc43)c2c1	TEAD-YAP block 53
Cc1nc(CSc2nc3ccc([N+](=O)[O-])cc3[nH]2)c(Br)s1	none
COCCn1c(=O)n(CC(=O)N2CCCCC2)c2cccnc21	none
O=C1NC(=S)N/C1=C/c1ccc(O)c(O)c1	MITF inh 87.3
CN(C)c1ccc(N=Cc2sc3ccccc3c2O)cc1	TEAD-YAP block 76.2
CC(C)(C)C(=O)COC(=O)c1ccc2c(c1)OCO2	none
COc1ccc(OC)c(N=C(C)c2c(C)[nH]n(-c3nc4ccccc4s3)c2=O)c1	none
CC(=O)N(C1=C(N2CCOCC2)C(=O)c2ccccc2C1=O)c1ccccc1	TEAD-YAP block 64
Clc1ccc(-c2cn3nc4c(nc3n2)CCCC4)cc1	none
COc1ccccc1C(=O)Oc1ccc(Cl)cc1NC1=NS(=O)(=O)c2ccccc21	none
CCC(=O)NC(c1ccccc1OC)c1cc([N+](=O)[O-])c2cccnc2c1O (stereo not drawn)	MITF inh 98
CC(C)n1c(NCc2cccnc2)nc2c(Nc3ccccc3)ncnc21	TEAD-YAP block 52.9
COc1cccc(C(=O)NC(c2ccco2)c2cc(Cl)c3cccnc3c2O)c1 (stereo not drawn)	TEAD-YAP block 79
Cc1ccccc1/C=C1\SC(=S)N(CCCC(=O)O)C1=O	TEAD-YAP block 45.3
CC1=C(C)/C(=N\S(=O)(=O)c2ccc(C)cc2)C=C(N(C)C)C1=O	MITF inh 84
CN1CCN(C(=O)c2ccc(-c3nc(NC4CC4)c4ncn(-c5ccsc5)c4n3)cc2)CC1	TEAD-YAP block 49
CCCCCNC(=O)CSc1ccc(C(=O)Nc2ccc(Cl)cc2F)cc1[N+](=O)[O-]	none
Cc1nc(NC(=O)c2ccco2)ccc1I	TEAD-YAP block 39
c1ccc(-c2nc(NC3CCCCC3)cc(-c3cccnc3)n2)nc1	TEAD-YAP block 69
CCOC(=O)c1c2c(n(C)c1CNC(C)C)C(=O)C(=O)c1ccc(Br)cc1-2	none
Cc1ccc(N2C(N)=C(C#N)C(c3ccc4c(c3)OCO4)C3=C2CC(C)(C)CC3=O)cc1 (stereo not drawn)	TEAD-YAP block 42
O=C(NCc1ccccc1)C(=Cc1cccc(O)c1)C(=O)NCc1ccccc1	TEAD-YAP block 35
Cc1nc(C)c(CCNC(=O)c2cccc([N+](=O)[O-])c2)s1	none
O=C(NCc1ncc(C(F)(F)F)cc1Cl)c1cn2ccsc2n1	FBW7 activator 2.0
CCOC(=O)N1CCc2c(sc(NC(=O)CCOc3ccccc3)c2C#N)C1	TEAD-YAP block 38
O=C1NC(=O)C(=Cc2cc(O)c(O)c(Br)c2)C(=O)N1	MITF inh 57.8
O=c1nc(N/N=C/c2ccc(Cl)cc2Cl)cn[nH]1	TEAD-YAP block 67
COc1ccccc1-c1cn(-c2ccc([N+](=O)[O-])cc2)nc1C	none
O=C(COc1ccc(Cl)cc1Cl)Nc1ccc(OC(F)(F)F)cc1	none
Nc1nc2cc3c(cc2s1)OCCO3	TEAD-YAP block 37
COc1ccc(-c2cc(C(=O)NC3CC3)[nH]n2)cc1	none
